# Source: PubChem BioAssay AID1788 (Vanderbilt High Throughput Screening Facility, 2009)
# A number with no mark means an inactive call. The rule behind the calls is not given here.
# Tested on: Purinergic P2X (rabbit)
# Assay: PubChem AID 1788
# Conditions: MDS Pharma lead profiling panel, radioligand binding, at 10 µM, stronger effect = higher value
structure (smiles),measurement,value
CCOC(=O)N1CCC(NCCNC(=O)c2ccccc2C)CC1,inhibition,2%
